Data on 26 compounds can be found in PubChem BioAssay (NCI).

In one assay the test system is UACC-62 melanoma. The assay is described as follows: NCI-60 one-dose screen, 48 h (100 = growth as untreated, 0 = no growth, -100 = all killed). Particulars: 10 µM unless noted.
A further assay concerns TK-10 renal. Described as above. Particulars: 10 µM unless noted.

Several values for one entry are separate records, joined by “and”; a condition that tells them apart may be missing. Identical values can stand only once. Compounds without any hit were thinned out: in the full panel of roughly 83,000, 20% have a hit.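 Negative percent growth values reflect cell death: -40 means 40% of the cells present at the start died, and -100 means all died.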 Activity calls are given as the source filed them. Rule for the calls: active = growth percent below 10; inactive = the rest.

As for `COc1c(O)ccc(C2=Cc3ccc(O)cc3OC2)c1OC`, the growth is -72.2% [100 µM] (active) and -24.7% [100 µM] (active) with UACC-62 melanoma; 1.01% [100 µM] (active) and 9.04% [100 µM] (active) with TK-10 renal.

On to `CC(=O)c1ccc(NC(=O)/C(CC(=O)/C=C/c2ccccc2)=N/NC(N)=S)cc1`, for which the growth in the assay on UACC-62 melanoma was 91.1% [100 µM] (inactive) and 43.7% [100 µM] (inactive); in the assay with TK-10 renal it was 125% [100 µM] (inactive) and 43.7% [100 µM] (inactive).

With `C=C1C2CCC3C4(C)CCCC(C)(C(=O)O)C4CCC3(C2)C1OC(=O)/C(C)=C/C` (configuration not stated), the growth with UACC-62 melanoma was -47.9% [100 µM] (active) and 42.1% [100 µM] (inactive); in the assay on TK-10 renal, 27.3% [100 µM] (inactive) and 79.6% [100 µM] (inactive).

For `CC(=O)C1=C(C)N2C(=NC3=C(CCc4ccccc43)C2c2ccc(Cl)cc2)S1` (configuration not stated), the growth in the assay with UACC-62 melanoma is 48.8% [100 µM] (inactive) and 14.3% [100 µM] (inactive); in the assay with TK-10 renal it was 72.8% [100 µM] (inactive) and 35.4% [100 µM] (inactive).

Regarding `NC(=S)Nc1[nH]c(=S)nc2c1SC1=N/C(=C\c3ccco3)C(=O)N12`, the growth in the assay on UACC-62 melanoma is 25.1% [100 µM] (inactive) and 18.6% [100 µM] (inactive); in the assay with TK-10 renal, 75.1% [100 µM] (inactive) and 26.4% [100 µM] (inactive).

For the compound `COC(=O)C(=O)C(C(=O)C(=O)Nc1nc2ccc(C)cc2s1)c1nc2ccc([N+](=O)[O-])cc2[nH]c1=O` (configuration not stated), the growth is 61.1% [100 µM] (inactive) and 52.2% [100 µM] (inactive) in the assay with UACC-62 melanoma; 115% [100 µM] (inactive) and 75.4% [100 µM] (inactive) in the assay with TK-10 renal.

As for `COc1ccc2c(=O)c(-c3cc4c(cc3OC)OCO4)coc2c1`, the growth with UACC-62 melanoma is 30.1% [100 µM] (inactive) and 25.3% [100 µM] (inactive); with TK-10 renal, 8.9% [100 µM] (active) and 12.1% [100 µM] (inactive).

With `CCCCCCCCCCCCC/C=C/[C@H]1[C@@H](C(=O)OC)N1S(=O)c1ccc(C)cc1` (some centres not stated), the growth in the assay with UACC-62 melanoma is 64.8% [100 µM] (inactive) and 3.51% [100 µM] (active); with TK-10 renal, 107% [100 µM] (inactive) and 52.5% [100 µM] (inactive).

As for `COc1ccc2c(C)cc(N/N=C/c3ccc(C)s3)nc2c1`, the growth was -86.5% [100 µM] (active) and -100% [100 µM] (active) in the assay on UACC-62 melanoma; -66.6% [100 µM] (active) and -100% [100 µM] (active) in the assay with TK-10 renal.

Regarding `C=C1C(=O)OC2CC(C)C3(O)CCC(=O)C3(C)CC12` (configuration not stated), the growth with UACC-62 melanoma was 9.02% [100 µM] (active) and 6.55% [100 µM] (active); in the assay on TK-10 renal, 39.8% [100 µM] (inactive) and 21.4% [100 µM] (inactive).

Regarding `COc1ccc(OC)c(N(CN2C(=O)CCC2C(=O)O)C(C)=O)c1` (configuration not stated), the growth is 80.4% [100 µM] (inactive) and 103% [100 µM] (inactive) with UACC-62 melanoma; 78.2% [100 µM] (inactive) and 103% [100 µM] (inactive) in the assay with TK-10 renal.

Consider `COc1ccc(-c2nc3ccccc3c(=S)n2OC(C)=O)cc1`, for which the growth in the assay on UACC-62 melanoma is -63.4% [25 µM] (active) and -95.7% [25 µM] (active); in the assay on TK-10 renal it was 47% [25 µM] (inactive) and -21.7% [25 µM] (active).

On to `C=C1C(=O)OC2/C=C(\CO)CC/C=C(\CO)CC(OC(=O)C(C)C)C12` (configuration not stated), for which the growth in the assay with UACC-62 melanoma was -89.5% [100 µM] (active) and -98.8% [100 µM] (active); with TK-10 renal, -97% [100 µM] (active) and -96.5% [100 µM] (active).

In the case of `CC(C)=CCc1c(OC(=O)c2c(C)cc(O)cc2O)cc(CO)c(CO)c1O`, the growth is -76.6% [100 µM] (active) and -100% [100 µM] (active) in the assay with UACC-62 melanoma; 1.66% [100 µM] (active) and -100% [100 µM] (active) in the assay with TK-10 renal.

For the compound `CCn1c2c(c3ccccc3c1=O)C(=O)c1ccccc1-2`, the growth was 62.3% [100 µM] (inactive) and 2.6% [100 µM] (active) in the assay with UACC-62 melanoma; 73.6% [100 µM] (inactive) and -93.6% [100 µM] (active) in the assay on TK-10 renal.

Consider `O=C1NC(N/N=C\c2ccccc2)=N/C1=C/c1ccc(Cl)cc1`, for which the growth was -9.96% [100 µM] (active) and 107% [100 µM] (inactive) in the assay on UACC-62 melanoma; -70.8% [100 µM] (active) and 57.9% [100 µM] (inactive) with TK-10 renal.

As to `N#Cc1n[nH]n(-c2ccccc2)c1=O`, the growth in the assay on UACC-62 melanoma was 91.7% [100 µM] (inactive) and 100% [100 µM] (inactive); in the assay with TK-10 renal it was 115% [100 µM] (inactive) and 107% [100 µM] (inactive).

With `C[C@@H]1CC[C@H]2C(C)(C)[C@H]3C[C@@]12CC[C@@]3(C)O`, the growth in the assay on UACC-62 melanoma was 80.1% [100 µM] (inactive) and 6.26% [100 µM] (active); with TK-10 renal, 87.1% [100 µM] (inactive) and 15.8% [100 µM] (inactive).

For `Cc1ccc(NC(=O)/C(Cc2cc(=O)oc3cc(O)ccc23)=N\NC(C)(C)C)cc1C`, the growth is 87.9% [100 µM] (inactive) and 92.2% [100 µM] (inactive) with UACC-62 melanoma; 103% [100 µM] (inactive) and 101% [100 µM] (inactive) with TK-10 renal.

Take `Cc1ccc(C)c(NC(=O)/C(=N\N)C(c2cnc3ccc([N+](=O)[O-])cc3n2)[N+](=O)[O-])c1` (configuration not stated): the growth with UACC-62 melanoma is 46.3% [100 µM] (inactive) and 15.7% [100 µM] (inactive); with TK-10 renal, 146% [100 µM] (inactive) and 18.1% [100 µM] (inactive).

Consider `CC1=C2NCN(C)N=C2C(C#N)(C#N)C1(C#N)C#N`, for which the growth with UACC-62 melanoma was -78.8% [100 µM] (active) and -94.8% [100 µM] (active); with TK-10 renal, -7.38% [100 µM] (active) and -90.4% [100 µM] (active).

Regarding `CCCCCCCCCC(O)CC(=O)c1c(O)cccc1O` (configuration not stated), the growth in the assay on UACC-62 melanoma was -96.8% [100 µM] (active) and -100% [100 µM] (active); with TK-10 renal, 4.56% [100 µM] (active) and 1.03% [100 µM] (active).

Turning to `COC(=O)C(=O)C(C(=O)C(=O)Nc1ccc(Cl)c(Cl)c1)c1nc2ccc(C(=O)c3ccccc3)cc2[nH]c1=O` (configuration not stated), the growth with UACC-62 melanoma is 43.9% [100 µM] (inactive) and 6.66% [100 µM] (active); with TK-10 renal, 89.4% [100 µM] (inactive) and 14.4% [100 µM] (inactive).

With `NNc1[nH]c(=S)[nH]c1C(N)=O`, the growth was 98.3% [100 µM] (inactive) and 90.9% [100 µM] (inactive) in the assay on UACC-62 melanoma; 121% [100 µM] (inactive) and 111% [100 µM] (inactive) with TK-10 renal.

As for `CC(=N/N=C/c1ccccn1)/C(C)=N/N=C(C)/C(C)=N/N=C(C)/C(C)=N/N=C(C)/C(C)=N\N=C\c1ccccn1`, the growth is 92.9% [100 µM] (inactive) and 85% [100 µM] (inactive) in the assay with UACC-62 melanoma; 99.9% [100 µM] (inactive) and 81.3% [100 µM] (inactive) in the assay on TK-10 renal.

For the compound `NC(Cc1ccc(S(=O)(=O)O)cc1)C(=O)NC(Cc1ccc(S(=O)(=O)O)cc1)C(=O)NC(Cc1ccc(S(=O)(=O)O)cc1)C(=O)NC(Cc1ccc(S(=O)(=O)O)cc1)C(=O)O` (configuration not stated), the growth in the assay with UACC-62 melanoma was 86.3% [100 µM] (inactive) and 93.4% [100 µM] (inactive); with TK-10 renal, 102% [100 µM] (inactive) and 111% [100 µM] (inactive).
